Shiga toxin inh – inhibitors of Shiga toxin in Vero cells | Vero cells, Shiga toxin protein synthesis inhibition reporter | inhibition, % at 38.7 µM | 9.2% of 290,000 active; in the data active = inhibition mostly above about 28%, no sharp cut-off; inactive = mostly below about 43%; also: 0% is about no effect
SARS PLP yeast – blocks SARS-CoV papain-like protease in a yeast assay; 0.19% of 330,000 active; Potency, µM (doses to about 32.9 µM), for the others: at the highest dose activity, positive = growth rescue, usual class: activators; S. cerevisiae expressing SARS-CoV PLpro, growth rescue; also: potency is read from the fitted curve at half-maximal effect; 0% is about no effect; nearly all actives have a fitted effect of over 55% in size
NS1 inh – inhibitors of influenza NS1 protein function; Potency, µM (titrated, usually from 46.1 µM), without a hit: at the highest dose activity, positive = more growth; 0.4% of 270,000 active; AID 2326; also: potency is read from the fitted curve at half-maximal effect; actives are rising curves; nearly all actives have a fitted effect of over 50% in size
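Recovery from NS1-induced slow growth read by OD600 in budding yeast switched to galactose assay medium (pH 6.0, -URA) at 1:100 dilution. Compound 23 nl per well; the matching strain lacking NS1 serves as control.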
CHX counter – counter-screen hit for Shiga toxin inhibitors, cycloheximide; cell reporter, cycloheximide protein synthesis inhibition counterscreen; max response, %; 12% of 300,000 active; AID 2314; in the data active = max response mostly above about 13%, no sharp cut-off; inactive = mostly below about 14%; also: read at 38.3 µM for the half of the compounds with a filed dose; 0% is about no effect
Pf growth 48h – inhibits P. falciparum growth in the first generation, 48 h | P. falciparum luciferase growth in erythrocytes, 48 h | Potency, µM (top dose mostly 28.7 µM), without a hit: at the highest dose activity change, negative = inhibition, most hits filed as inhibitors | 5.9% of 310,000 active; active = well fitted inhibition curve with a large enough effect; inconclusive = small, poorly fitted or top-dose-only effect, or another doubt; inactive = no such curve, though single readings can be large or run the other way; also: potency is read from the fitted curve at half-maximal effect; % is scaled to controls: 0 for no effect and ±100 for the full control effect
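Firefly luciferase activity from engineered P. falciparum reports growth; inhibitors lower the luminescent signal. Cultures contained 2% hematocrit erythrocytes at 0.1% final parasitemia.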
Pf growth 96h – P. falciparum growth inhibition at 96 hours; P. falciparum luciferase reporter growth, 96 h; 6.9% of 320,000 active; Potency, µM (series often up to 28.7 µM), for the others: at the top dose activity change, negative = inhibition, actives largely listed as inhibitors; active = well fitted inhibition curve with a large enough effect; inconclusive = small, poorly fitted or top-dose-only effect, or another doubt; inactive = no such curve, though single readings can be large or run the other way; also: potency is read from the fitted curve at half-maximal effect; % is scaled to controls: 0 for no effect and ±100 for the full control effect
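Readout is luminescence from an integrated firefly luciferase in P. falciparum. Red cells, 2% hematocrit and 0.05% parasitemia final, were cultured with compound through two parasite generations (96 hours) at 37 C, 5% CO2.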
The depositor's hits bear a star; i = inactive; ? = inconclusive; / = not tested or not shown; [ ] = remark or other dose. Sampled rows, rich in hits. Any-hit rate of the full collection: about 21%. Unless noted, calls follow the shape of the full dose curve.

SMILES | Shiga toxin inh | SARS PLP yeast | NS1 inh | CHX counter | Pf growth 48h | Pf growth 96h
CSc1nc(C)c2c(n1)N(c1ccc(C(C)C)cc1)CC2 | -7 | 2% | 4% | -3 | 4% | 90%
Cc1ccc(C(=O)Nc2ccc(Br)c(C(F)(F)F)c2)cc1 | 108* | -24% | -77% | 82* | ? | 12µM*
CCOC(=O)C1(CCc2ccccc2)CCN(C2Cc3ccccc3C2)CC1 | 76* | -1% | 2% | 27* | ? | -27%
COc1cccc(NC(=O)[C@@H]2CCCN2C(=O)C2CCN(S(=O)(=O)c3ccc(C)cc3)CC2)c1 | -7 | -2% | -4% | 1 | ? | -61%
CCOC(=O)c1sc2nccc(N(C)C)c2c1N=CNOCc1ccccc1 | 21 | -14% | -2% | 16* | / | ?
Cc1cc(C)nc(NS(=O)(=O)c2ccc(NS(=O)(=O)c3ccsc3)cc2)n1 | -5 | 1% | 4% | -2 | 9% | 15%
O=C(NC(=S)Nc1cccc2c(O)cccc12)c1ccco1 | 109* | -5% | -21% | 26* | ? | ?
Cc1ccccc1NCC(=O)N/N=C\c1ccc2c(c1)OCO2 | 16 | -1% | -7% | 16 | 0% | 87%
CCc1ccc(NC(=O)CN2C(=O)C(=O)N(Cc3ccccc3)C2=O)cc1 | -17 | -2% | / | -1 | 10% | 43%
Cc1ccccc1-c1nc2sc(C)c(C)c2c(=O)o1 | / | 3% | 15% | 17* | 17% | ?
O=C(C[n+]1cc(-c2ccccc2)n2c1CCC2)Nc1nc(-c2ccc(F)cc2)cs1 | -4 | 12% | 5% | -5 | ? | 10µM*
CCN(CC)c1ccc(C=Nc2ccccc2)c(O)c1 | 35 | -1% | -2% | 5 | ? | ?
CC(C)(C)c1ccc(-c2ncccc2O)cc1 | 69* | -5% | -40% | 32* | ? | ?
CN(C)c1ccc(C(=O)OCC(=O)N2CCCC2)cc1 | 53* | -1% | -2% | 32* | 40% | 78%
COc1ccc(Nc2cccc(Cl)c2)c(C(=O)O)c1 | 70 | -15% | -35% | 13 | 76% | 21%
Cc1sc2nc(C3CC3)nc(SCC(=O)N3CCc4ccccc4C3)c2c1C | -3 | -12% | 5% | 5 | ? | ?
C/C(=N\Nc1nc(C(C)(C)C)cs1)c1ccc(O)cc1 | 121* | 10% | 24% | 53* | ? | ?
COc1cccc(NC(=O)CSc2nc3ncc(Br)cc3[nH]2)c1 | 26 | -3% | 6% | -3 | 24% | 6%
CC(NC(=O)c1ccccc1F)C(=O)O (stereo not given) | -25 | -1% | 4% | -6 | 24% | 0%
CCc1ccc(CNC(=O)Cn2nc(-c3ccc(C)cc3)ccc2=O)cc1 | 17 | 0% | / | 0 | 3% | 43%
O=C(COC(=O)c1ccc[nH]c1=O)NCCc1ccc(Cl)cc1Cl | 98* | 0% | 2% | 79* | 292% | i
CN(C)c1ccc(C(=S)N2CCCCCC2)cc1 | 20 | 24% | 3% | 20 | / | 38%
COc1ccc(N2C(=O)CC(Cc3ccccc3)C2=O)cc1 (stereo not given) | 38 | 1% | -4% | 15 | 8% | 21%
O=C(Cn1c(=O)c2cccn2c2ccccc21)NCCc1ccc(Cl)cc1 | 2 | 4% | 2% | 0 | 27% | 10µM*
O=C(O)c1ccccc1C(=O)NNc1ccc(Cl)cc1 | 49* | -19% | -103% | 11* | 7% | -1%
SMILES | Shiga toxin inh | SARS PLP yeast | NS1 inh | CHX counter | Pf growth 48h | Pf growth 96h
CC1Sc2ccc(S(=O)(=O)CCC(=O)N(C)Cc3ccccc3)cc2NC1=O (stereo not given) | -3 | -2% | 16% | -1 | -1% | 65%
COc1ccc(CC(=O)OCC(=O)N2CCCc3ccccc32)cc1OC | / | -11% | / | / | 18% | 3%
CCOc1ccc2nc(N3CCCCCC3)sc2c1 | 102* | -2% | -26% | 57* | 211% | ?
CC(C)(C)c1ccc(C(=O)NC(=S)N2CCCCCC2)cc1 | 35 | -15% | -87% | 20* | ? | ?
Nc1nc(Cl)nc2ccc(Br)cc12 | 53* | 18% | 18% | 67* | 132% | 168%
COc1ccc(-c2nsc3c(N4CCN(S(=O)(=O)c5ccccc5)CC4)ncnc23)cc1 | 2 | 3% | -4% | -3 | 35% | -19%
O=C(Nc1nnc(-c2ccc(Cl)cc2)o1)C1CCCCC1 | -8 | 5% | 1% | -2 | ? | -89%
COc1cc(C(=O)Nc2ccc(NC(=O)C3CCCCC3)nc2)cc(OC)c1OC | 1 | 14% | 11% | -5 | ? | ?
COc1ccc(NC(=O)c2cccc(NC(=O)c3ccccc3)c2)c(OC)c1 | -2 | 2% | 7% | -1 | -25% | 10µM*
O=C(COC(=O)c1ccc2ccccc2n1)c1ccccc1 | 52 | 2% | / | 46* | -9% | -10%
CC1CCN(CCCOc2ccc(Cl)cc2Br)CC1 | 73* | -4% | / | 26* | -15% | ?
CC1=C(C)C(=O)C(CCCCC#CCCCC#CCO)=C(C)C1=O | -12 | 6% | -19% | -2 | 13µM* | 9.3µM*
COC(=O)[C@@]12CCCCN1[C@H](c1ccc(-c3ccc(F)cc3)cc1)[C@@H]1C(=O)N(C)C(=O)[C@@H]12 | / | -2% | / | / | ? | 13µM*
Cc1ccc(C(=O)NCc2ccc3c(c2)OCO3)cc1Cl | 40 | -5% | -9% | 18* | 15% | ?
CCc1c(C)nc(SCC(=O)N2CC(C)OC(C)C2)[nH]c1=O (stereo not given) | / | -5% | / | / | 33% | 7%
Cc1ccsc1CN(C)C(=O)C(NC(=O)c1cccc(S(=O)(=O)N2CCOCC2)c1)C(C)C (stereo not given) | / | -6% | / | / | 13µM* | ?
Cc1cccc(NC(=S)Nc2ccc(Oc3ccccc3)cc2)n1 | 8 | 7% | ? | 7 | -4% | 9.3µM*
COc1ccc(Cn2c(C)nc3ccc([N+](=O)[O-])cc3c2=O)cc1 | -1 | -3% | -2% | -4 | 7% | ?
Cc1ccc(SCC(=O)Nc2nccs2)cc1 | 71* | -2% | -2% | 42* | 38% | 38%
Cc1ccccc1CSCC(=O)NC1CCCC1 | 5 | -3% | 0% | 18 | 17% | /
O=c1cc(CO)oc(C(Nc2ccccn2)c2ccsc2)c1O (stereo not given) | 24 | -1% | ? | 9 | 0% | 146%
O=C(CN(C(=O)CCC(=O)Nc1ccccn1)c1ccc(F)cc1)NCc1ccc(F)cc1 | -2 | 4% | 0% | -1 | -21% | ?
C[C@@H]1C[C@@H]([C@@H](C)CC2CC(=O)NC(=O)C2)C(=O)[C@@H](C)C1 | -16 | / | / | -8 | / | /
Cc1nn(C)c(=O)n1-c1ccccc1 | -14 | -7% | / | -3 | 3% | -8%
CCc1ccc(OCC(=O)O/N=C(\N)c2ccncc2)c(Br)c1 | 85* | -14% | -23% | 46* | 179% | 7.4µM*
